# Experimental data from PubChem BioAssay AID1851 (National Center for Advancing Translational Sciences (NCATS), 2009).
# In all, about 16,000 compounds went through this assay and about 5,100 (32%) were called active. About 25% were inconclusive and are not listed. Some of the results follow. Unmarked numbers belong to inactive results. The call rests on the fitted dose curve; in most records, active means well fitted curve in the direction sought with a large enough effect; inconclusive means small, poorly fitted or top-dose-only effect, or effect the other way; inactive means no such curve, though single readings can be large or run the other way.
# Target: Cytochrome P450 3A4 (Homo sapiens) (UniProt P08684)
# Assay: Cytochrome panel assay with activity outcomes
# Settings: recombinant CYP, pro-luciferin dealkylation, luminescence, p450-cyp3a4; series mostly up to 57.1 µM
# On the % scale 0 is the no-effect control and ±100 the full control effect.
# Sequence of Cytochrome P450 3A4 (Homo sapiens) (P08684 whole entry, looked up): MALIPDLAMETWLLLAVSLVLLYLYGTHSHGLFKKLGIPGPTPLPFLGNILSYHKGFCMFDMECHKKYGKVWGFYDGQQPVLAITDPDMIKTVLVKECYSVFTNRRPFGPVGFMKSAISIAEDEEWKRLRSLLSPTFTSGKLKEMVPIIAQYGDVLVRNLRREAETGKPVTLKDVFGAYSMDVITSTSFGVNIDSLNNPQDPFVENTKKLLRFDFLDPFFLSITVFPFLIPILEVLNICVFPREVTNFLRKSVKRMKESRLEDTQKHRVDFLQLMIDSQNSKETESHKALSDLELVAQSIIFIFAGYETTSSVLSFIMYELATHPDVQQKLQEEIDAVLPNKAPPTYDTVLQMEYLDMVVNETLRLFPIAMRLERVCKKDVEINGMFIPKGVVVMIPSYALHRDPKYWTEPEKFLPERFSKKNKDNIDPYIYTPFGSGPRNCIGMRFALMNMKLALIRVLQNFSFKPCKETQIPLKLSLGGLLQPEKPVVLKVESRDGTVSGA
SMILES,AC50,"activity, negative = inhibition"
CO[C@]1(NC(=O)CSCC#N)C(=O)N2C(C(=O)O)=C(CSc3nnnn3C)CS[C@H]21,inactive,–
CCCN(CCC)CCCNS(=O)(=O)c1cc(Br)cc2c1N(C(C)=O)CC2,–,-10.1% [at 11.4 µM]
CCCC/C=C/C(NC(=O)c1ccccc1)c1ccccc1 (stereo unspecified),15.8 µM (active),–
CC1CCN(C(=O)CSc2nc3cccnc3n2C)CC1,inactive,–
Fc1ccc(Cn2c(SCc3ccc(F)c(C(F)(F)F)c3)nnc2C(F)(F)F)cc1,20 µM (active),–
CC(C)c1cccc2c([Si](C)(C)C)c3c(nc12)-c1cccc(=O)n1C3,25.1 µM (active),–
C[C@@H](CSC(=N)N)C(N)=O,–,-8.21% [at 11.4 µM]
CC(=O)NN1C(=O)/C(=C\c2ccc(C)cc2)SC1=S,inactive,–
CCOC(=O)N/N=C1/C[C@@H](O)[C@@H](O)[C@@H]2[C@@H]3C(=O)N([C@@H](C)c4ccccc4)C(=O)[C@H]3CC[C@H]12,–,-23.4% [at 11.4 µM]
CN(Cc1ccco1)c1nc(-c2ccc3c(c2)OCO3)nc2ccccc12,1.58 µM (active),–
O=C(NCCN1CCOCC1)c1ccc2ccccc2c1,inactive,–
COc1cccc(-c2noc(Cn3nc(C)c([N+](=O)[O-])c3C)n2)c1,14.1 µM (active),–
COc1ccc2[nH]cc(CCNc3ncncc3-c3ccccc3OC)c2c1,0.126 µM (active),–
COc1cc2cc(CN(CCCO)S(=O)(=O)c3ccccc3Cl)c(=O)[nH]c2cc1OC,14.1 µM (active),–
CCc1nnc(NC(=O)CSc2ncnc3c2cnn3-c2ccc(OC)cc2)s1,inactive,–
COc1ccc(CC(=O)NCCN2CCCC2)cc1,inactive,–
Oc1c(CN2CCN(c3ccccc3)CC2)cc(Br)c2cccnc12,–,0.931% [at 11.4 µM]
C=CCSc1ccsc1C(=O)O,inactive,–
COc1cccc(-c2cc(NCc3ccc(OC)cc3OC)ncn2)c1,2.51 µM (active),–
COc1ccc(S(=O)(=O)N/N=C(/C)c2cccc(NC(=O)c3ccccc3Cl)c2)cc1,2.24 µM (active),–
CCOC(=O)c1cnc(SCCc2ccccc2)nc1N,inactive,–

SMILES,AC50,"activity, negative = inhibition"
COC(=O)C1C(O)=C(C=NCc2ccccc2)C(=O)CC1(C)C (stereo unspecified),inactive,–
CC(CO)Nc1nc(SCc2ccccc2)nc2sc3c(c12)CCC3 (stereo unspecified),14.1 µM (active),–
CC(=O)NCCNc1ncnc2ccc(-c3ccccc3C(F)(F)F)cc12,6.31 µM (active),–
Nc1ncnc2c1cnn2-c1ccccc1,inactive,–
COc1ccccc1-c1nc(NCc2ccccc2)c2ccccc2n1,3.98 µM (active),–
O=S(=O)(c1cccc(-c2nnc(-c3ccc(Br)cc3)o2)c1)N1CCCCCC1,3.55 µM (active),–
O=c1oc2c(Cl)cc(Cl)cc2cc1-c1nnc(Nc2ccccc2F)s1,inactive,–
Cc1c(Nc2ncccc2C(=O)O)cccc1C(F)(F)F,–,-24.2% [at 25.6 µM]
O=C(/C=C\c1ccc(O)c(O)c1)O[C@@H](Cc1ccc(O)c(O)c1)C(=O)O,inactive,–
CC(N)=NCc1cccc(CN)c1,inactive,–
O=C1c2ccccc2C(=O)N1CC1c2ccccc2CCN1S(=O)(=O)c1ccccc1 (stereo unspecified),2 µM (active),–
CC(C)(O)c1cn(-c2nonc2N)nn1,inactive,–
Cc1ccnc(N)c1,inactive,–
CC(=O)Nc1ccc(-c2cc(-c3ccc(NC(C)=O)cc3)nc(-c3ccccc3)n2)cc1,–,-4.31% [at 2.29 µM]
CCC/C=C(\CCC)C(NC(=O)c1ccc(C(=O)OC)cc1)c1ccc(C(=O)OC)cc1 (stereo unspecified),15.8 µM (active),–
CCSc1nnc(NC(=O)COc2ccc3ccccc3c2)s1,–,-4.8% [at 2.29 µM]
COCC(=O)N1CCC2(CC1)CCN(C(=O)Nc1ccc(OC)cc1)CC2,inactive,–
COc1ccccc1CNC(=O)C1CCN(S(=O)(=O)N2CC(C)CC(C)C2)CC1 (stereo unspecified),11.2 µM (active),–
CCCCCCCCCn1cc(C(C)=O)c(=O)[nH]c1=O,–,-7.53% [at 2.29 µM]
CCNCCCNCCCNCCCNCC,inactive,–
CC1CCC(C(C)C)C(OCC(O)CN2CCN(Cc3ccccc3)CC2)C1 (stereo unspecified),inactive,–

SMILES,AC50,"activity, negative = inhibition"
CN1CCN(c2ncc3nc(-c4ccccc4)c(=O)n(Cc4cccs4)c3n2)CC1,inactive,–
Cc1ccc(CNC(=O)CCc2c(C)nc3ncnn3c2C)cc1,2 µM (active),–
COc1cccc(-c2nccc(NCc3cccs3)n2)c1,5.01 µM (active),–
CSc1nc(-c2ccc(C)cc2)[nH]c1S(=O)(=O)c1ccccc1,28.2 µM (active),–
O=C(NCc1ccccc1)c1ccc(S(=O)(=O)N2CCCc3ccccc32)cc1,10 µM (active),–
OC[C@@H]1O[C@@H](n2cnc3c(SCc4ccccc4)ncnc32)[C@@H](O)[C@H]1O,–,7.88% [at 11.4 µM]
COc1ccc(CC(=O)Nc2cccc(-c3nnc(-c4ccco4)o3)c2)cc1,2 µM (active),–
CCn1c(-c2ccccc2Cl)nn(CC(=O)Nc2ccc(OC)cc2)c1=S,5.01 µM (active),–
Cc1ccc(Oc2cc(N3CCOCC3)nc(-c3ccccc3)n2)cc1,14.1 µM (active),–
Cc1ccc(S(=O)(=O)Nc2ccc(=O)n(Cc3ccc(Cl)c(Cl)c3)c2)cc1,3.16 µM (active),–
O=C(NC(=S)Nc1cccc(Cl)c1N1CCCCC1)c1cccs1,–,-1.51% [at 2.29 µM]
Oc1c(Br)cc(Br)cc1CN(Cc1cc(Br)cc(Br)c1O)C1CCCCC1,–,-22.2% [at 11.4 µM]
NC1(C(=O)O)CC(C(=O)O)C1 (stereo unspecified),inactive,–
CC(=O)NC1(c2cccc(F)c2)CCN(CC(=O)NC2CCCCC2)CC1,inactive,–
Cc1ccc(Cn2cnc3c(nnn3Cc3ccc(Cl)cc3)c2=O)cc1,3.16 µM (active),–
COc1ccc(-c2nc(-c3ccccc3)c(-c3cc([N+](=O)[O-])ccc3C)[nH]2)cc1O,5.01 µM (active),–
c1ccc2c(c1)-c1nc3ccccc3cc1[C@H]2N1CCOCC1,2.51 µM (active),–
NC(=NCCC[C@H](N)C(=O)O)NO,inactive,–
COC1(OC)N=C(NC(=O)Nc2ccccc2)C2(C#N)C(c3ccccc3)C12C#N (stereo unspecified),inactive,–
